Inconclusive results are not listed. Where a call stands in place of a potency, no number is given. Some structures have more than one record in an assay (separate samples or runs), and their calls can disagree. Active and inactive are the calls of the source. The call rests on the fitted dose curve.
These molecules were tested against Peroxisome proliferator-activated receptor gamma (Homo sapiens) (UniProt P37231) (assay: qHTS assay to identify small molecule antagonists of the peroxisome proliferator-activated receptor gamma (PPARg) signaling pathway (AID 743191; further: nearly all actives have a fitted effect of over 30% in size)). Settings: HEK293H PPARg-UAS-bla, beta-lactamase ratio, antagonist, 17 h; series mostly up to 62.6 µM.
Chain of Peroxisome proliferator-activated receptor gamma (Homo sapiens) (P37231 whole entry, looked up): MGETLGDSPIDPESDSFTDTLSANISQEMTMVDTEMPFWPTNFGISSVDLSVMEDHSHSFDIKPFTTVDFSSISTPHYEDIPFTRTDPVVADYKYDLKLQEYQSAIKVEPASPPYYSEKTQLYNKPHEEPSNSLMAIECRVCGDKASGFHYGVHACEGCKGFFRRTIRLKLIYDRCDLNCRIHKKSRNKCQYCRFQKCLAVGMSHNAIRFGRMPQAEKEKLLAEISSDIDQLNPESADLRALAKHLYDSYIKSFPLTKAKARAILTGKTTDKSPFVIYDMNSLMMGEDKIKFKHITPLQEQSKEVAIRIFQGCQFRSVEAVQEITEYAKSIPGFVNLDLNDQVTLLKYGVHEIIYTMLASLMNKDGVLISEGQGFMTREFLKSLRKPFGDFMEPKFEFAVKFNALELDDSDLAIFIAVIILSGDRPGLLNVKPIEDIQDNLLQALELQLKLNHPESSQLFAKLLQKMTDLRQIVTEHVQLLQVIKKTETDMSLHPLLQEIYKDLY
From the text: U.S. Tox21 Program National Center for Advancing Translational Sciences [NCATS] NIH Chemical Genomics Center [NCGC] U.S. Environmental Protection Agency [EPA] National Institutes of Environmental Health Sciences [NIEHS] National Toxicology Program [NTP] U.S. Food and Drug Administration [FDA] Tox21 Assay Overview: The peroxisome proliferator-activated receptors (PPARs) are lipid-activated transcription factors of the nuclear receptor superfamily with three distinct subtypes namely PPAR alpha, PPAR delta (also called PPAR beta) and PPAR gamma (PPARg). All these subtypes heterodimerize with Retinoid X receptor (RXR) and these heterodimers regulate transcription of various genes. PPAR-gamma receptor (glitazone receptor) is involved in the regulation of glucose and lipid metabolism. To identify the compounds that inhibit PPAR-gamma signaling, GeneBLAzer PPAR gamma UAS-bla HEK293H cell line (Invitrogen, Carlsbad, CA, USA) containing a beta-lactamase reporter gene under control of an Upstream Activator Sequence (UAS) was used to screen the Tox21 compound library.
Tox21 Assay Protocol Summary: PPARg-bla cells were dispensed at 3000 cells/6uL/well in 1536-well black wall/clear bottom plates using a Multidrop Combi (Thermo Fisher Scientific, Waltham, MA) dispenser. After the assay plates were incubated at 37C and 5% CO2 for 5 h, 23 nL of compounds dissolved in DMSO, positive controls or DMSO only was transferred to the assay plate by a Pintool station (Kalypsys, San Diego, CA). The assay plates were incubated at 37C for 17 h. After 1 uL of LiveBLAzerTM B/G FRET substrate was added using a Bioraptr Flying Reagent Dispenser (FRD) workstation (Beckman Coulter, Indianapolis, IN, USA), the plates were incubated at room temperature for 1 h, and fluorescence intensity was measured by an Envision plate reader (PerkinElmer, Shelton, CT).
CCCCCCCCCC(=O)OC was tested, and the Potency was “inactive”. With CCC(C)CO (stereo not given) the Potency was “inactive”. For Nc1ccc(Nc2ccccc2)cc1, the Potency was “inactive”. In the case of C=CC(C)(CCC=C(C)C)OC(C)=O (stereo not given), the Potency is reported as “inactive”. O=Cc1ccccc1O was tested, and the Potency was “inactive”. For Cc1cccc(C(=O)O)c1, the Potency was “inactive”. With CCOC(=O)C(C#N)=C(c1ccccc1)c1ccccc1 the Potency was 49 µM (active) and inactive. With CCC(C)(O)CCCC(C)C (stereo not given) the Potency was “inactive”. Nc1ccc(Cl)cc1Cl was tested, and the Potency was “inactive”. C=C(C)C(=O)OCCOC(=O)C(=C)C was tested, and the Potency was “inactive”. In the case of CCCCOCCOCCO, the Potency is reported as “inactive”. With Cc1ccc(C)c(O)c1C the Potency was “inactive”. For CN(C)CCN(Cc1cccs1)c1ccccn1, the Potency was “inactive”. With COc1ccc(C(=O)CC(=O)c2ccc(C(C)(C)C)cc2)cc1 the Potency was “inactive”. In the case of S=C(NC1CCCCC1)NC1CCCCC1, the Potency is reported as “inactive”. In the case of CCCc1c(OCCCCc2nn[nH]n2)ccc(C(C)=O)c1O, the Potency is reported as 8.71 µM (active). For NC=O, the Potency was “inactive”. In the case of OC(CCl)CCl, the Potency is reported as “inactive”. In the case of CC(C)Oc1ccc2c(=O)c(-c3ccccc3)coc2c1, the Potency is reported as “inactive”. With Nc1ncn([C@@H]2O[C@H](CO)[C@@H](O)[C@H]2O)c(=O)n1 the Potency was “inactive”. In the case of Clc1nc(Cl)c(Cl)c(Cl)c1Cl, the Potency is reported as “inactive”. In the case of CCOCCOCCO, the Potency is reported as “inactive”. In the case of OC1CCCCCCCCCCC1, the Potency is reported as “inactive”. CCCCC(CC)COP(=O)(OCC(CC)CCCC)OCC(CC)CCCC (stereo not given) was tested, and the Potency was “inactive”. For COC(=O)Nc1nc2ccc(S(=O)c3ccccc3)cc2[nH]1 (stereo not given), the Potency was “inactive”. For c1ccc(Nc2ccccc2)cc1, the Potency was “inactive”. For CN(C)CCC=C1c2ccccc2CCc2ccccc21, the Potency was “inactive”. In the case of Nc1ccc(S(=O)(=O)Nc2cnc3ccccc3n2)cc1, the Potency is reported as “inactive”. Cc1[nH]c(=O)c(C#N)cc1-c1ccncc1 was tested, and the Potency was “inactive”. In the case of CC(=O)C1(C)CC2=C(CCCC2(C)C)CC1C (stereo not given), the Potency is reported as “inactive”. CN1C(C(=O)Nc2ccccn2)=C(O)c2ccccc2S1(=O)=O was tested, and the Potency was “inactive”. In the case of COc1ccccc1/C=C/C=O, the Potency is reported as “inactive”. With COC(=O)CCC(=O)OC the Potency was “inactive”. For O=C(/C=C/C=C/c1ccc2c(c1)OCO2)N1CCCCC1, the Potency was 43.7 µM (active). For Brc1cc(Oc2cc(Br)c(Br)c(Br)c2Br)c(Br)c(Br)c1Br, the Potency was “inactive”. O=C1c2cccc(O)c2C(=O)c2c(O)cccc21 was tested, and the Potency was “inactive”. Cc1ccc2c(n1)Oc1ccc(C(C)C(=O)OCC(=O)N(C)C)cc1C2 (stereo not given) was tested, and the Potency was “inactive”. With CCC(C)c1ccccc1O (stereo not given) the Potency was “inactive”. Cc1c(OCC(F)(F)F)ccnc1CS(=O)c1nc2ccccc2[nH]1 (stereo not given) was tested, and the Potency was “inactive”. In the case of CCCCC(CC)COC(=O)c1ccc(N(C)C)cc1 (stereo not given), the Potency is reported as “inactive”.

— PubChem BioAssay (Tox21)
Potency means the concentration at half of the fitted maximal effect.
